Most compounds without a hit are left out; they make up all but 4.3% or so of the library.
MCF10A rerep: induces DNA re-replication in MCF 10a normal breast cells. MCF 10A DNA re-replication, Hoechst nuclear intensity, 48 h. Potency, µM (titrated, usually from 46.1 µM), inactives show at the top dose activity, positive = re-replication, most hits filed as activators. actives 2.9% (n = 350,000); also: potency is read from the fitted curve at half-maximal effect; % of control where 0% means no effect; nearly all actives have a fitted effect of over 50% in size
Giardia killer: Giardia lamblia killing; Giardia lamblia trophozoite viability; actives 0.15% (n = 340,000); activity change, % at 7.66 µM, hits read low; in the data active = activity change below about -80%; inconclusive = between about -30% and that limit;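 also: parasites exposed to compound for two days anaerobically before the ATP read; % is scaled to controls: 0 for no effect and ±100 for the full control effect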
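Anaerobic 48 hrs incubation at 37 deg C of 100 trophozoites/well with test compounds; ATPLite 1-Step luminescence, 15-30 min RT, reports cellular ATP as viability.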
SW480 rerep: induces DNA re-replication in SW480 colon adenocarcinoma cells. SW480 DNA re-replication, Hoechst DNA content imaging, 48 h. Potency, µM (series often up to 46.1 µM), for the others: at the highest dose re-replication activation, hits mostly activators. actives 1.8% (n = 340,000). AID 624297; also: potency is read from the fitted curve at half-maximal effect; % of control where 0% means no effect; nearly all actives have a fitted effect of over 55% in size
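Quantitative HTS format with DMSO vehicle controls; 48 hr drug incubation at 37 C, then 40 min Hoechst staining and scanning imager measurement at 405 nm excitation.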
uPA surface inh: inhibitors of cell surface uPA generation. cell surface uPA generation assay, qHTS. Potency, µM (series often up to 38.3 µM), for inactives: at the highest dose activity change, negative = inhibition, hits mostly inhibitors. actives 0.31% (n = 330,000); active = well fitted inhibition curve with a large enough effect; inconclusive = small, poorly fitted or top-dose-only effect; inactive = no such curve, though single readings can be large or run the other way; tested in mouse RAW 264.7 cells; also: potency is read from the fitted curve at half-maximal effect; % is scaled to controls: 0 for no effect and ±100 for the full control effect; nearly all actives have a fitted effect of over 55% in size
An asterisk follows results filed as active; ? = inconclusive; nt = not tested or not shown; [ ] = another dose, or the depositor's remark. Unless noted, calls follow the shape of the dose curve; as a rule, active = well fitted activation curve with a large enough effect; inconclusive = small, poorly fitted or top-dose-only effect; inactive = no such curve, though single readings can be large or run the other way.

SMILES	MCF10A rerep	Giardia killer	SW480 rerep	uPA surface inh
COc1cccc(C(=O)Nc2ccc3ccccc3c2)c1	0%	-26	1%	-3%
COCCNC(=O)/C(C#N)=C/c1c(N2CCN(c3ccccc3)CC2)nc2ccccn2c1=O	24%	8	-6%	7%
CS(=O)(=O)N1CCN(c2ccc(Cl)cc2[N+](=O)[O-])CC1	-4%	-21	nt	-1%
CC(C)(C)N(Cc1ccccc1)C(=O)COC(=O)CCN1C(=O)C2CC=CCC2C1=O (configuration not stated)	9%	-14	-10%	-2%
C/C(=N\NC(=O)c1nn(C)c(C)c1Br)c1ccc(NC(=O)C2CCCC2)cc1	7%	6	24%	1%
O=c1[nH]c(=S)c2[nH]cnc2[nH]1	nt	-1	nt	nt
CCN(CC)CCN1c2ccccc2Sc2ccc3ccccc3c21	?	-28	18µM*	-5%
Cc1ccc(CNC(=O)CO/N=C/c2ccc(C(C)(C)C)cc2)cc1	?	2	11%	0%
Cn1c(C(=O)OC(C(=O)NC2CCCC2)c2cccnc2)cc2sccc21 (configuration not stated)	10µM*	-12	?	3%
CC(C)(C)NC(=O)COC(=O)c1c2c(nc3ccccc13)CCC2	5%	13	-8%	0%
CC1=Nn2c(nnc2-c2cc(-c3ccccc3)n[nH]2)SC1	-3%	4	5%	-9%
CCN1C(=O)N[C@@H](c2ccccc2)C1=O	2%[20.6 µM]	nt	-3%[20.6 µM]	nt
Cn1c(=O)c(C(=O)NNC(=O)c2cccc(Cl)c2)c(O)c2ccccc21	7.3µM*	5	9.2µM*	-4%
COC(=O)c1ccc(C)c(NC(=O)CCn2[nH]c(=O)ccc2=O)c1	-3%	8	-3%	1%
Cc1ccc(-c2nn(Cc3ccccc3)cc2/C=C/C(=O)O)cc1	-5%	-18	2%	-1%
O=C(Nc1c(Cl)ccc2nsnc12)c1ccc([N+](=O)[O-])o1	?	-87*	?	?
Cc1cc(C(=O)CN2c3cccc4cccc(c34)S2(=O)=O)c(C)n1C	3.7µM*	3	3.3µM*	2µM*
CCCc1nnc(NC(=O)c2nc(S(=O)(=O)Cc3ccc(C)cc3)ncc2Cl)s1	3.7µM*	6	8.2µM*	?
COc1ccc(S(=O)(=O)N2CCCCCC2)cc1C(=O)N(C)Cc1c(F)cccc1Cl	?	-18	-1%	-3%
CCCCC(=O)N(c1ccc(OCC)cc1)C1C=CS(=O)(=O)C1 (configuration not stated)	13µM*	-2	1%	8%
CC1(C)Cc2cccc(C(=O)NC3CCN(Cc4ccccc4)CC3)c2O1	0%	0	-40%	5%
CN(Cc1nccs1)C(=O)C1CCC(=O)N(CCCc2ccccc2)C1 (configuration not stated)	-3%	9	-11%	-3%
CCc1cccc(NC(=O)c2ccc3c(=O)n4c(nc3c2)CCCCC4)c1	10%	5	-12%	-1%
O=C(NC(=S)Nc1cc([N+](=O)[O-])ccc1O)c1ccc2c(c1)OCO2	13µM*	?	?	-12%
O=[N+]([O-])c1nn(-c2ccccc2)n(O)c1=NCCc1ccccc1	?	?	?	-10%
SMILES	MCF10A rerep	Giardia killer	SW480 rerep	uPA surface inh
NC(=S)N/N=C/c1cccc(/C=N/NC(N)=S)c1	4%	9	3%	-2%
CCN1C(=O)[C@H]2[C@@H](c3ccc(C)cc3)N3C(=O)N(c4cccc(Br)c4)C(=O)[C@@]3(CC(C)C)[C@H]2C1=O	-12%	-6	12%	10%
CCOc1ccc(C2CC(=O)c3c([nH]c(C(=O)OC)c3C)C2)cc1OC (configuration not stated)	13%	14	13%	-4%
O=C1CC(c2ccc3c(c2)OCCO3)Oc2ccc([N+](=O)[O-])cc21 (configuration not stated)	16µM*	?	-4%	10µM*
CCOC(=O)c1c(C)oc2ccc(OCc3cc(C(=O)OC)oc3C)cc12	6.5µM*	-8	29%	-7%
CC(=O)C1=C(C)NC(SCC(N)=O)=C(C#N)C1CC(C)C (configuration not stated)	3%	-17	-3%	3%
C=CCC1(CC=C)CCCN1C(=O)c1cc(COc2ccccc2SC)on1	?	24	11%	-9%
CCNC(=O)NCc1cccc(Cl)c1	1%	nt	-2%	nt
Cc1c(NC(=O)COC(=O)c2cc(-c3ccc(-c4ccccc4)cc3)nc3ccccc23)c(=O)n(-c2ccccc2)n1C	21µM*	?	nt	-12%
CCC(=O)Oc1ccc(NC(=O)CSCc2ccccc2)cc1	10%	14	-20%	10µM*
CN(C)/C=C/C(=O)/C=C/c1cn(-c2ncc(C(F)(F)F)cc2Cl)c2ccccc12	3.7µM*	-7	?	-6%
CC(C)=CCC/C(C)=C/CNC(=O)C[C@H]1C[C@H](C(=O)N2CCCCC2)[C@@]2(C)c3[nH]c4cc(-c5ccco5)ccc4c3CCN2C1=O	?	?	?	-23%
O=S(=O)(c1ccc(F)cc1)N1CCN(c2nc(-c3ccccc3)nc3cc(Cl)ccc23)CC1	nt	-6	nt	nt
COc1ccc(-n2c(NNC(C)=O)nc3sc4c(c3c2=O)CCCC4)cc1	18%	-8	4%	7.9µM*
Cn1c2ccccc2c(=O)c2ccc(-c3ccc4c(c3)OCO4)cc21	15µM*	-4	?	?
Cc1ccccc1CN(C)CC(=O)Nc1ccccc1Oc1ccccc1	?	40	5%	12%
COCCCn1c(=N)c(C(=O)NCc2ccc3c(c2)OCO3)cc2c(=O)n3cccc(C)c3nc21	11%	?	?	-6%
O=C(CN1CCN(CC(=O)c2ccccc2)CC1)c1ccccc1	88%	9	92%	3%
CCN(CC)CCn1c2c(c(SCC(=O)Nc3cccc4ccccc34)nc1=O)CCC2	-1%	-11	52%	-28%
CCOc1ccc(C(=O)C2CCN(CC(=O)Nc3ccccc3N3CCOCC3)CC2)cc1	7.3µM*	2	?	9%
Nc1nc(NCc2ccco2)nc(N2CCCCC2)c1[N+](=O)[O-]	0%	0	-2%	-19%
COC(=O)CC1COc2ccccc2N1S(=O)(=O)c1ccc(Br)cc1 (configuration not stated)	28%	-25	10µM*	?
CN(C)CCCNc1cc(-c2ccccc2)nc2cc(-c3cccc(F)c3)nn12	21µM*	13	?	5µM*
CC(C)c1cc(C(=O)N2CCCC(N3CCN(c4ccc(F)cc4)CC3)C2)n(C)n1 (configuration not stated)	-1%	17	?	-11%
CCCc1ccc2oc(C(=O)NCCN3CCCC(O)C3)c(C)c2c1 (configuration not stated)	?	-3	23µM*	-7%
O=C(NN1C(=O)c2cc(Br)ccc2NC1c1ccccc1Cl)c1ccncc1 (configuration not stated)	6%	5	21µM*	-2%
Cc1ccc(C(=O)NC(C#N)=C(Cl)Cl)cc1	9.2µM*	-8	?	-13%
O=c1ccn(C2OC(COP(=O)(O)OC3C(CO)OC(n4ccc(=O)[nH]c4=O)C3O)C(O)C2O)c(=O)[nH]1 (configuration not stated)	4%	nt	-1%	nt

Bioassay records from PubChem BioAssay.
